Assay results taken from PubChem BioAssay (NCI).
Compounds without any hit were thinned out: in the full panel of roughly 79,000, 15% have a hit. Cut-off read from the data, not from the text of the source: active = growth inhibition above about 70%; inactive = the rest.

Key:
[1] = NCI Yeast Anticancer Drug Screen. Data for the mec2-1 strain (AID 157); conditions: S. cerevisiae mec2-1 strain, at 50.0 µM, stronger effect = higher value
Procedure, shortened: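 Compounds were applied to mec2-1 yeast cells. Their growth was then compared with that of vehicle-treated cultures to give growth inhibition.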

[2] = NCI Yeast Anticancer Drug Screen. Data for the sgs1 mgt1 strain (AID 161);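 note: 0% = growth of cultures given vehicle only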; conditions: S. cerevisiae sgs1 mgt1 strain, at 50.0 µM, stronger effect = higher value
Procedure, shortened: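 Yeast cells carrying a defined DNA-repair defect were exposed to test compounds. Growth inhibition was measured relative to vehicle-treated controls.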

[3] = NCI Yeast Anticancer Drug Screen. Data for the cln2 rad14 strain (AID 165);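 note: 0% = growth equal to vehicle treated cultures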; conditions: S. cerevisiae cln2 rad14 strain, at 50.0 µM, stronger effect = higher value
Procedure, shortened: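 Strain: cln2 rad14 yeast, altered in cell cycle control and DNA damage repair. Read-out: growth inhibition vs vehicle.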

[4] = NCI Yeast Anticancer Drug Screen. Data for the bub3 strain (AID 167); conditions: S. cerevisiae bub3 mutant strain, at 50.0 µM, stronger effect = higher value
Procedure, shortened: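 In this screen, a yeast mutant lacking normal mitotic checkpoint function is challenged with compound. Relative growth versus vehicle gives the inhibition value.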

[5] = NCI Yeast Anticancer Drug Screen. Data for the mlh1 rad18 strain (AID 175); conditions: S. cerevisiae mlh1 rad18 strain growth inhibition; at 50.0 µM; stronger effect = higher value
Procedure, shortened: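 A repair-deficient yeast strain is exposed to test compound, and growth is scored relative to vehicle-treated controls.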

Measured: growth inhibition

Cc1cc(C)nc(N)n1
inactive: [1] 0.35% | [2] -1.85% | [3] -42.9% | [4] -1.9% | [5] 10.1%

CC(C)(O)c1cccc(I)c1
inactive: [1] -58.9% | [2] -21.1% | [3] -144% | [4] -39.8% | [5] 1.55%

COc1ccccc1NC(=O)C(/C=N/C(N)=S)=C(\C)O
inactive: [1] -6.5% | [2] -33.1% | [3] 7.6% | [4] -3.65% | [5] -14.4%

O=c1oc2ccccc2[n+]([O-])c1-c1ccccc1
inactive: [1] -10.8% | [2] -9.35% | [3] 16.9% | [4] -18.8% | [5] -17.9%

CC(=O)c1cccc(N)c1
inactive: [1] -5.75% | [2] -20.4% | [3] -23.3% | [4] -15.8% | [5] 3.1%

c1ccc(SC2(Sc3ccccc3)CCCC2)cc1
inactive: [1] -22.1% | [2] -12.2% | [3] -0.5% | [4] -24.6% | [5] -17.4%

O=[N+]([O-])c1cc2c(cc1O)[nH]c1cccc([N+](=O)[O-])c12
inactive: [1] -11.4% | [2] -42.5% | [3] 21.1% | [4] -15.8% | [5] -22.6%

O=CNc1ccc(-c2ccc(NC=O)cc2)cc1
inactive: [1] 4.5% | [2] 7.75% | [3] 13.1% | [4] -12.8% | [5] -6.4%

Nc1nc(N)nc(CC(=O)O)n1
inactive: [1] -22.7% | [2] -57% | [3] -60.2% | [4] -14.7% | [5] -36.7%

CCCOC(=O)CCCCC(=O)OCCC
inactive: [1] 17.9% | [2] -8.65% | [3] -4% | [4] 0.85% | [5] 11.9%

CC1(C)CC(C)(O)N(CCc2ccccc2)C(=S)N1 (stereo not drawn)
inactive: [1] 2.7% | [2] 8.8% | [3] -17.1% | [4] 5.15% | [5] 2.45%

N#CSC1C=CS(=O)(=O)C1 (stereo not drawn)
inactive: [1] 4.05% | [2] 19.6% | [3] -44.1% | [4] 3.55% | [5] 58.8%

CCCn1c(C)nc2cc(C(F)(F)F)cc(N)c21
inactive: [1] 11.4% | [2] 1.55% | [3] -35.4% | [4] 17.9% | [5] 5.5%

O=C(NCCCCCCCCCNC(=O)C12CC3CC(CC(C3)C1)C2)C12CC3CC(CC(C3)C1)C2
inactive: [1] 9.2% | [2] 21.7% | [3] 29.5% | [4] -1.55% | [5] 28.4%

O=C(CC(=O)n1nc(-c2ccccc2)c(N=Nc2ccccc2Cl)c1-c1ccccc1)Nc1ccc(Cl)cc1
inactive: [1] 8.45% | [2] -3.95% | [3] 13.9% | [4] -18.7% | [5] -8.65%

CCN1c2nc3ccccc3nc2N(CC)c2nc3ccccc3nc21
inactive: [1] 12.5% | [2] 23.9% | [3] 6.55% | [5] 5.3%

CCCCc1ccc(O)c(CN(CC)CC)c1
inactive: [1] -8.2% | [2] -11.6% | [3] -23.6% | [4] -6.8% | [5] -2.9%

Cc1nc2cc([N+](=O)[O-])ccc2c(NCCCN(C)C)c1C
inactive: [1] 8.35% | [2] 7.25% | [3] -1.45% | [4] -3.5% | [5] -39.6%

CN(C)c1ccc(-c2cc(C(=O)O)c3cc(I)ccc3n2)c(Cl)c1
inactive: [1] 30.6% | [2] 36.5% | [3] 51.4% | [4] 46.1% | [5] 35.8%

O=C(COc1ccccc1[N+](=O)[O-])Nc1cccnc1
inactive: [1] -10.8% | [2] -12.3% | [3] -9.25% | [4] -3.25% | [5] 8.25%

CC(C)CCCC(C)C1CCC2C3CCC4=CCCCC4(C)C3CCC12C (stereo not drawn)
inactive: [1] 33% | [2] 27.8% | [3] 33.1% | [4] 2.45% | [5] 50.7%

CC(=O)[C@H]1CC[C@H]2[C@@H]3CC(=O)C4=CC(=O)CC[C@]4(C)[C@H]3C(=O)C[C@]12C
inactive: [1] -12.2% | [2] 11.2% | [3] -25.6% | [4] 0.45% | [5] -4.9%

CCN(CC)CCC(C(=O)O)(c1ccccc1)C1(O)CCCC1 (stereo not drawn)
inactive: [1] -13.3% | [2] -7.9% | [3] -26.8% | [4] 7.1% | [5] -25.9%

Cc1ccc(C2(c3ccc(C)cc3)OCC(C)(CBr)CO2)cc1
inactive: [1] -1.4% | [2] -20.4% | [3] -8.5% | [4] 1.6% | [5] -14.5%

C/C=C/C=N/SC(c1ccccc1)(c1ccccc1)c1ccccc1
inactive: [1] -7% | [2] -5.05% | [3] 4.45% | [4] -26.1%

O=c1[nH]c2ccccc2[nH]1
inactive: [1] -14.9% | [2] -7.6% | [3] -28% | [4] -13.2% | [5] -14.4%

CCOC(=O)c1cc(=O)[nH]c(N)n1
inactive: [1] -10.8% | [2] -1.55% | [3] -38.2% | [4] 10.4% | [5] -4.15%
